Source: the supplement of paper PMC9694430
Values joined by “and” are separate entries in the source; they are usually repeats but may differ in a detail not shown here. Equal values may be shown once.

Tests used:
Assay in all cases: thermal shift delta Tm vs DMSO control; higher = stronger stabilization (binding)
Settings in all cases: 12.5 µM; protein concentration 2 µM
LOC_OS04G57630-cb004 = system: LOC_OS04G57630-cb004
Outline: (§1)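 Purified, E. coli-expressed rice kinase domain constructs were tested by differential scanning fluorimetry in 96-well plates: 19.5 μl of 2 μM kinase in 100 mM potassium phosphate pH 7.5, 150 mM NaCl, 10% glycerol, 5 × SYPRO Orange, plus compound in DMSO. Fluorescence was read from 25°C to 95°C at 0.05°C/s. Melting temperatures came from Boltzmann fits, and the shift is the triplicate mean relative to protein with DMSO alone.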

LOC_OS05G07850-cb002 = system: LOC_OS05G07850-cb002
Outline: as §1

LOC_OS05G16824-cb004 = system: LOC_OS05G16824-cb004
Outline: as §1

LOC_OS05G28520-cb001 = system: LOC_OS05G28520-cb001
Outline: as §1

LOC_OS05G30820-cb001 = system: LOC_OS05G30820-cb001
Outline: as §1

LOC_OS05G43570-cb004 = system: LOC_OS05G43570-cb004
Outline: as §1

LOC_OS06G16330-cb003 = system: LOC_OS06G16330-cb003
Chain of LOC_OS06G16330-cb003 (as listed by the source): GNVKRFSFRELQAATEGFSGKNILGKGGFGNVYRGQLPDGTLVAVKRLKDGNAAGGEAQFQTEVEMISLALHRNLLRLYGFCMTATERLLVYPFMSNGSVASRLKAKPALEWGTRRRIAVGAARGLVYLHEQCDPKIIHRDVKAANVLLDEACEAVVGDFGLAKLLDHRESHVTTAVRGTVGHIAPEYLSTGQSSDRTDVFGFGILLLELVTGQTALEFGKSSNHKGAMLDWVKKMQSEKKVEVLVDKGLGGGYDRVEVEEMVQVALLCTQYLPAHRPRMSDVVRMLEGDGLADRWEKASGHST
Outline: as §1

LOC_OS06G22820-cb001 = system: T1, LOC_OS06G22820-cb001
T1 sequence (whole entry): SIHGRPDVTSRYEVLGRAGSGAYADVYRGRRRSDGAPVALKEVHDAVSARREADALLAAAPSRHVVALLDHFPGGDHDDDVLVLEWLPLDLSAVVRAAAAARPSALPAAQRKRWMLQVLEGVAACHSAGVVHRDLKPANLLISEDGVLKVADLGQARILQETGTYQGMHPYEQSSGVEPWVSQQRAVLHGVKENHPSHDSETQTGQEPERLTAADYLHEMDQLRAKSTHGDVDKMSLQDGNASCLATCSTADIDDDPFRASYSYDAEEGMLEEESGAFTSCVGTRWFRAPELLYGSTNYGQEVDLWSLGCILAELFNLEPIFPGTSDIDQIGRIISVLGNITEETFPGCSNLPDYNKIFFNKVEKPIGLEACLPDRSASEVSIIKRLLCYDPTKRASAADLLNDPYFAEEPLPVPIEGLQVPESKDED
Outline: as §1

LOC_OS07G06570-cb004 = system: LOC_OS07G06570-cb004
Outline: as §1

LOC_OS07G07230-cb001 = system: LOC_OS07G07230-cb001
Outline: as §1

Row | Structure (SMILES) | thermal shift delta Tm (LOC_OS04G57630-cb004) | thermal shift delta Tm (LOC_OS05G07850-cb002) | thermal shift delta Tm (LOC_OS05G16824-cb004) | thermal shift delta Tm (LOC_OS05G28520-cb001) | thermal shift delta Tm (LOC_OS05G30820-cb001) | thermal shift delta Tm (LOC_OS05G43570-cb004) | thermal shift delta Tm (LOC_OS06G16330-cb003) | thermal shift delta Tm (LOC_OS06G22820-cb001) | thermal shift delta Tm (LOC_OS07G06570-cb004) | thermal shift delta Tm (LOC_OS07G07230-cb001)
1 | O=C(NC1CCNCC1)c1n[nH]cc1NC(=O)c1c(Cl)cccc1Cl | -0.08 °C and 0.55 °C | 0.37 °C and 0.45 °C | -3.35 °C and -1.47 °C | 0.1 °C and 0.64 °C | 0.56 °C and 0.5 °C | 0.07 °C and 0.69 °C | -0.07 °C and 0.05 °C | 0.77 °C and 1.12 °C | 0.44 °C and 0.91 °C | 0.04 °C and 0.01 °C
2 | Cc1cc(C(=O)Nc2nc3cccc(Cl)c3n2[C@@H]2CCCCN(C(=O)/C=C/CN(C)C)C2)ccn1 [Nazartinib (EGF816, NVS-816)] | 0.04 °C | 3.43 °C | -0.02 °C | 0.54 °C | 0.6 °C | 0.38 °C | 0.74 °C | 0.4 °C | 1.91 °C | 0.43 °C
3 | CC(C)(C)c1cc(NC(=O)Nc2ccc(Oc3ccnc4[nH]c(=O)cnc34)cc2F)n(-c2ccccc2)n1 | 10.3 °C | 12.5 °C | 0.62 °C | 0.57 °C | 0.39 °C | 0.48 °C | 5.36 °C | 0.49 °C | 1.22 °C | -0.1 °C
4 | O=C1NC(=O)[C@@H](c2cn3c4c(cccc24)CCC3)[C@@H]1c1c[nH]c2ccccc12 [Tivantinib (ARQ 197)] | 0.47 °C | 0.25 °C | -2.47 °C | 0.49 °C | 0.62 °C | 0.57 °C | 0.29 °C | 0.65 °C | 0.51 °C | 0.56 °C
5 | Cc1c(Cn2c(C)nc3c(C(=O)O)cc(N4CCOCC4)cc32)cccc1C(F)(F)F | -0.06 °C | -0.15 °C | -2.15 °C | -0.07 °C | 0.36 °C | 0.33 °C | -0.16 °C | 0.35 °C | 1.32 °C | 0.5 °C
6 | COc1ncc(-c2ccc3nccc(-c4ccnnc4)c3c2)cc1NS(=O)(=O)c1ccc(F)cc1F | 0.93 °C | 6.11 °C | 2.11 °C | 0.26 °C | 0.47 °C | 0.73 °C | 2.61 °C | 0.6 °C | 0.86 °C | -0.21 °C
7 | O=C1NC(=O)C(=Cc2ccc(-c3ccc(F)cc3)o2)S1 (stereo in doubt) | 0.48 °C | 1.37 °C | -3.64 °C | 0.89 °C | 0.73 °C | 1.06 °C | 0.12 °C | 0.65 °C | 0.53 °C | 0.04 °C
8 | COc1ccc(CC(=O)Nc2nc3c(s2)CCc2ccccc2-3)cc1OC | 0.43 °C | 1.41 °C | 2.09 °C | 0.12 °C | 0.13 °C | 0.04 °C | -0.23 °C | 0.35 °C | 1.1 °C | 0.06 °C
9 | CCNC(=O)C#Cc1ccc2c(C(=Nc3ccc(CN(C)C)cc3)c3ccccc3)c(O)[nH]c2c1 | 2.92 °C | 5.17 °C | 8.59 °C | 0.18 °C | 0.42 °C | 0.36 °C | 1.85 °C | 0.09 °C | 0.62 °C | -0.34 °C
10 | CC1=C(C(=O)Nc2cc3cn[nH]c3cc2F)C(c2ccc(C(F)(F)F)cc2)CC(=O)N1 (stereo not given) | -0.15 °C | 0.48 °C | -6.69 °C | -0.3 °C | 0.33 °C | 1.08 °C | -0.13 °C | 0.24 °C | 0.71 °C | 0.37 °C
11 | O=c1nc(N2CCOCC2)oc2c(-c3cccc4c3sc3ccccc34)cccc12 | -0.05 °C | 1.07 °C | 1.26 °C | -0.27 °C | -0.09 °C | -0.65 °C | -1.74 °C | 0.33 °C | 0.14 °C | 0.66 °C
12 | Cc1cccc(CC(=O)N2CCc3c2ccc(-c2cn(C)c4ncnc(N)c24)c3F)n1 | 1.09 °C | 2.24 °C | 0.43 °C | 0.62 °C | 0.47 °C | 0.42 °C | 1.13 °C | 0.75 °C | 1.03 °C | 1.75 °C
13 | N#C/C(=C\c1ccc(O)c(O)c1)C(=O)NCc1ccccc1 [AG-490 (Tyrphostin B42)] | -1.22 °C | -1.56 °C | -18.1 °C | 1.95 °C | 0.64 °C | 0.9 °C | -0.03 °C | 1 °C | 2.29 °C | 0.61 °C
14 | COc1cc(C(=O)N2CCC(N3CCN(C)CC3)CC2)ccc1Nc1ncc2c(n1)N(C)c1ccccc1C(=O)N2C | 0.47 °C | 4.15 °C | -2.69 °C | 0.06 °C | 0.42 °C | -1.79 °C | 0.93 °C | 0.32 °C | 0.88 °C | 0.74 °C
15 | CSc1cccc(Nc2ncc3cc(-c4c(Cl)cccc4Cl)c(=O)n(C)c3n2)c1 | 0.15 °C | 5.12 °C | 1.03 °C | 0.64 °C | 0.34 °C | 0.27 °C | 0.34 °C | 0.59 °C | 0.45 °C | 0.66 °C
16 | C=CC(=O)Nc1ccc(CN2C(=O)N(c3cc(OC)cc(OC)c3)Cc3cnc(Nc4ccc(N5CCN(C)CC5)cc4)nc32)cc1 | 7.31 °C | 0.75 °C | 1.16 °C | 1.83 °C | 0.78 °C | 0.66 °C | 2.37 °C | 0.84 °C | 2.63 °C | 1.29 °C
17 | O=C1CCc2c(Oc3ccc4c(c3)[C@@H]3[C@H](O4)[C@H]3c3nc4cc(C(F)(F)F)ccc4[nH]3)ccnc2N1 [Lifirafenib (BGB-283)] | 5.81 °C | 9.47 °C | -0.92 °C | 0.64 °C | 0.42 °C | 1.09 °C | 2.37 °C | 1.16 °C | 1.23 °C | -0.15 °C
18 | C[C@H](CN(C)C)Oc1nc(Nc2cc3cccc(Cl)c3cn2)cnc1C#N | -0.04 °C | 5.49 °C | 3.41 °C | 0.32 °C | 0.46 °C | 0.43 °C | 1.98 °C | 0.49 °C | 0.8 °C | 0.34 °C
